Screening data: PubChem, The Scripps Research Institute Molecular Screening Center
Shown are actives, neighbours in structure and some others; about 1.8% of the full set was active somewhere.
PME-1 primary – PME-1 (human) inhibition | actives 0.53% (n = 320,000) | recombinant PME-1, FP-Rh probe fluorescence polarization | inhibition, % at 5.9 µM;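 active = inhibition above the campaign mean of all compounds plus 3 SD, cut at about 26% in these data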;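 note: competitive labeling of PME-1 active site by serine hydrolase directed probe; 0% = PME-1 with DMSO and 100% = wells lacking PME-1 enzyme; inhibitors block probe labeling so polarization falls and inhibition rises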
PP1 counter – blocks human PP1-alpha phosphatase, a PP5 counter-screen; P62136; purified PP1alpha, OMFP fluorescence; inhibition, % at 6.7 µM; actives 0.9% (n = 320,000);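 active = inhibition above the mean inhibition of all tested compounds plus 3 SD, computed separately for each screening campaign, cut at about 15% in these data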
LYPLA1 inh – LYPLA1 (human) inhibition in PME1 counter-screen; O75608; recombinant LYPLA1, FP-Rh probe fluorescence polarization; inhibition, % at 5.9 µM; actives 0.16% (n = 320,000); AID 2174;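 active = inhibition above the mean of all tested compounds plus 3 SD, set per campaign, cut at about 14% in these data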;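 note: inhibitors block serine hydrolase probe labeling of LYPLA1 so polarization falls; 0% = enzyme with DMSO and 100% = wells lacking LYPLA1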
PP5 primary – inhibitors of human protein phosphatase 5 (PP5); P53041; purified PP5c, OMFP substrate fluorescence; inhibition, % at 6.7 µM; actives 0.18% (n = 320,000);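 active = inhibition above the campaign's mean inhibition across all tested compounds plus 3 SD, cut at about 9.5% in these data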;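 note: 0% = DMSO only and 100% = 100 µM cantharidin control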
Target sequence (P53041 whole entry, looked up): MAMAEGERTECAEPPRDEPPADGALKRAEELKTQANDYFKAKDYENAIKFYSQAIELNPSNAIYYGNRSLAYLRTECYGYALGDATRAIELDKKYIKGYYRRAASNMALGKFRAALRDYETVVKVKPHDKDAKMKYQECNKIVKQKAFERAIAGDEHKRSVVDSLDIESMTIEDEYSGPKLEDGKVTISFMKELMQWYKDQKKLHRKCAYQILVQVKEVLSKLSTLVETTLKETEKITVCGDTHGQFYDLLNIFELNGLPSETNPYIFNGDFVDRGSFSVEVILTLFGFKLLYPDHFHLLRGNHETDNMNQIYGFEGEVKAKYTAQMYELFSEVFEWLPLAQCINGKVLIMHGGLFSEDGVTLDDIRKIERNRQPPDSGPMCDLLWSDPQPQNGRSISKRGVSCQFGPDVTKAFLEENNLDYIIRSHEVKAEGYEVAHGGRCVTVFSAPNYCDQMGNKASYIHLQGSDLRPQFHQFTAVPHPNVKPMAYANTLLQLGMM
LYPLA2 counter – counter-screen for PME1 inhibitors: inhibitors of human LYPLA2. O95372. inhibition, % at 5.9 µM. AID 2177. actives 0.38% (n = 320,000). recombinant LYPLA2, FP-Rh probe fluorescence polarization;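 active = inhibition above the screen-wide mean plus 3 SD, limit set per campaign, cut at about 26% in these data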;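 note: 0% = LYPLA2 with DMSO and 100% = wells lacking LYPLA2 enzyme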
Fam108B inh – counter-screen for RBBP9 inhibitors: inhibitors of mouse Fam108B; recombinant Fam108B, FP-Rh probe fluorescence polarization; inhibition, % at 9.51 µM; actives 0.33% (n = 300,000); AID 1947;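 active = inhibition above the screen mean inhibition plus 3 SD, computed separately per campaign, cut at about 18% in these data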;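 note: inhibitors lower polarization as less probe binds the enzyme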
PP1 inh confirm – human PP1 phosphatase inhibition, confirmation | AID 2358 | shares compounds with PP1 counter | inhibition, % at 6.7 µM | purified PP1alpha, OMFP substrate fluorescence | actives 52% (n = 1,900);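 active = mean PP1 inhibition above a set limit taken from the earlier primary screen, cut at about 15% in these data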
PP5 counter – counter-screen for PP1 inhibitors: human PP5 phosphatase inhibition; shares compounds with PP1 counter; purified PP5c, OMFP fluorescence; inhibition, % at 6.7 µM; actives 4% (n = 1,900);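 active = mean PP5 inhibition over triplicate wells above about 9.5% taken from the earlier PP1 screen, limit read from the data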
An asterisk follows results filed as active; nt = no result shown.

SMILES | PME-1 primary | PP1 counter | LYPLA1 inh | PP5 primary | LYPLA2 counter | Fam108B inh | PP1 inh confirm | PP5 counter
Cc1ccc(CNC(=O)CNC(=O)[C@@H]2Cc3ccccc3CN2)cc1 | 1 | -2 | -2 | -1 | 6 | -1 | nt | nt
CC1(O)C(=O)C=C2C=C(c3ccc(C#N)cc3)OC=C2C1=O (stereo unspecified) | 10 | 35* | -8 | 1 | 3 | 12 | 21* | -3
O=C1c2cccc3cccc(c23)C(=O)N1c1ccc2ncccc2c1 | -5 | 23* | 3 | -3 | 21 | 0 | 6 | -2
O=C(Nc1cc(S(=O)(=O)N2CCCCC2)ccc1Cl)c1ccccc1NS(=O)(=O)c1ccc(F)cc1 | -5 | 20* | -12 | 7 | -2 | 4 | 14 | 8
O=C(Nc1ccc2c(c1)CCC2)C1CCN(c2c3c(nc4ncnn24)CCC3)CC1 | -2 | 1 | -2 | 1 | 12 | -1 | nt | nt
c1ccc(CNc2nc(-c3ccccn3)nc3ccccc23)cc1 | -3 | 39* | 1 | 0 | 1 | -1 | 40* | 1
CCN(CC)C(=O)CSc1nc2c(sc(=S)n2-c2ccccc2)c(=O)n1-c1ccc(OC)c(OC)c1 | 6 | 3 | 0 | 1 | 2 | 1 | nt | nt
O=C1CC(=O)N(Cc2ccco2)C(=S)N1 | -52 | -3 | -13 | 2 | -23 | -5 | nt | nt
CN1C[C@@H]2C(c3ccc(Cl)nc3)C3(c4ccc(C#N)cc4)CC2(C3)[C@H]1c1ccccc1 (stereo partly specified) | 0 | 7 | 1 | 3 | -2 | 6 | nt | nt
CNc1cc(CSC)nc(SCc2ccc(Cl)c(Cl)c2)n1 | -9 | 25* | -10 | 6 | -8 | -4 | 10 | 3
O=C(c1cc2ccccc2o1)N1CCN(c2ccccn2)CC1 | 3 | -2 | 1 | 4 | -7 | -1 | nt | nt
O=C(COc1ccccc1)Nc1nnc(-c2ccccc2Cl)o1 | 3 | 23* | -1 | 3 | 3 | 2 | 20* | -5
CCOC(=O)c1cnc(-n2nc(C)cc2C)nc1NC1CCCCC1 | 6 | 55* | -1 | 6 | 10 | -1 | 54* | 1
CC(=O)NC(c1ccccc1)c1cc([N+](=O)[O-])c2cccnc2c1O (stereo unspecified) | -1 | 6 | 3 | 3 | 2 | 1 | nt | nt
COc1ccc(CN2C(=O)Cc3c2nc(N)c2c(N)nc(N4CCCCC4)c(C#N)c32)cc1 | -2 | 26* | -7 | 8 | -10 | 2 | 34* | 52*
CCc1ccccc1NC(=O)CCS(=O)(=O)c1ccc(OC)cc1 | 0 | 37* | -1 | -2 | 2 | 2 | -2 | -5
